Compound activity: PubChem, National Center for Advancing Translational Sciences (NCATS)
Cruzain noTriton = qHTS Assay for Promiscuous and Specific Inhibitors of Cruzain (without detergent); Cruzipain (Trypanosoma cruzi), P25779; purified cruzain, Z-FR-AMC fluorescence, no detergent; Potency, µM, inactives show max response, negative = inhibition, hits mostly inhibitors; hit rate 2.3% among 200,000; AID 1476, 2009;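 further: plate controls were enzyme without inhibitor for no effect and buffer without enzyme for full effect; nearly all actives have a fitted effect of over 40% in size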
Target sequence (P25779 123-467 limits assumed): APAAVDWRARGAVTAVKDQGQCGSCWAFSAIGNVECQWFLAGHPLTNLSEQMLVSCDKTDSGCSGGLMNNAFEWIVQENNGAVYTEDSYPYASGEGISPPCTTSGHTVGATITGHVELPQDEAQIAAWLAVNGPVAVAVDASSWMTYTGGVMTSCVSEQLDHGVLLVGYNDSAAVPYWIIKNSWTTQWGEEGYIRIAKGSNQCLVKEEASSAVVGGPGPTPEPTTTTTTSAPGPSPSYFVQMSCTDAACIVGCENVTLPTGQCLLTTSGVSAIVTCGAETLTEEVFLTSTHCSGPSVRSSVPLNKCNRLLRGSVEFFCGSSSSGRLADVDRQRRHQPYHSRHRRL
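Purified cruzain at 1.5 nM, pre-incubated 15 min with compound at room temperature in 100 mM sodium acetate pH 5.5, 5 mM DTT, 0.00005% Triton X-100. Reaction started with 2 uM Z-FR-AMC; AMC fluorescence increase over 60 s gives rate.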
Cruzain inh Det = qHTS Assay for Promiscuous and Specific Inhibitors of Cruzain (with detergent) | Cruzipain (Trypanosoma cruzi), P25779 | purified cruzain, Z-FR-AMC fluorescence, 0.01% Triton | Potency, µM, for inactives: max response, negative = inhibition, actives largely listed as inhibitors | hit rate 0.43% among 200,000 | AID 1478, 2009;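 further: plate controls were neutral wells for no effect and buffer without enzyme for full effect; nearly all actives have a fitted effect of over 40% in size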
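Purified cruzain (1.5 nM final) was preincubated with compounds for 15 min at room temperature in 100 mM sodium acetate pH 5.5, 5 mM DTT, 0.01% Triton X-100. Reaction started with 2 uM Z-FR-AMC; AMC fluorescence change over 60 s gave activity.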
Giardia FBPA inh = qHTS Assay for Inhibitors of Fructose-1,6-bisphosphate Aldolase from Giardia Lamblia. purified Giardia FBPA. Potency, µM (series often up to 59.6 µM), inactives show at the highest dose activity, negative = inhibition, hits mostly inhibitors. hit rate 0.71% among 290,000; further: nearly all actives have a fitted effect of over 55% in size
Target sequence (A8B2U2 whole entry, looked up): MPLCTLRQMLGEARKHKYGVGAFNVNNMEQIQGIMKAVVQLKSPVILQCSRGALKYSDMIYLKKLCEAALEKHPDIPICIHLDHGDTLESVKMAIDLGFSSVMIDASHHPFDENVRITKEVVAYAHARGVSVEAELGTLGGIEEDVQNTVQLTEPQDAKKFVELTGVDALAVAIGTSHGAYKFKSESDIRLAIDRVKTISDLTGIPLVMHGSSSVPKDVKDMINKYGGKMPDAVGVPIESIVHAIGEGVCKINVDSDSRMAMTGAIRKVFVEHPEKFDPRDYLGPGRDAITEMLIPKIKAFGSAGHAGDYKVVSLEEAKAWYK
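40 nM FBPA preincubated 10 min at RT with compound (up to 57.5 uM final), then substrate plus GAPDH/TPI/NAD/arsenate coupling and diaphorase/resazurin added. Fluorescence read after 20 min at RT, 525/598 nm.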
Numbers without * were called inactive; ? = inconclusive; . = not tested or not shown; [ ] = another dose, or the depositor's remark. The full list was thinned out, with hits kept by preference. The call rests on the fitted dose curve; in most records, active means well fitted curve in the direction sought with a large enough effect; inconclusive means small, poorly fitted or top-dose-only effect, or another doubt; inactive means no such curve, though single readings can be large; an effect the other way counts as inactive or inconclusive. Unless noted, on the % scale 0 is the no-effect control and ±100 the full control effect; potency means the concentration at half of the fitted maximal effect.

SMILES	Cruzain noTriton	Cruzain inh Det	Giardia FBPA inh
CC(=O)Oc1c(Br)cc(N(C(C)=O)S(=O)(=O)c2ccccc2)c2ccccc12	.	.	28µM*
O=C(NCCOCCn1c(=O)oc2ccccc21)Nc1ccc(Cl)cc1	-10%	-2%	.
COc1cccc(N2CCN(C(=O)c3cnn(-c4ccccc4Cl)c3C3CCN(C(=O)OC(C)(C)C)CC3)CC2)c1	?	-11%	.
NC(=S)N=Nc1c(O)[nH]c2ccc(F)cc12	5µM*	14µM*	-15%
CCOC(=O)C1=C(N)n2c(s/c(=C\c3ccco3)c2=O)=C(C(=O)OCC)C1c1ccco1 (stereo not drawn)	7.9µM*	-6%	0%
CC(C)c1ccc(NC(=O)CN2C(=O)CSc3ccc(S(=O)(=O)N4CCCC4)cc32)cc1	-1%	-6%	.
C=CCCC(=O)Nc1nc(C)c(-c2csc(Nc3cc(OC)ccc3OC)n2)s1	?	-1%	1%
O=C(Nc1nc2c(s1)CCCC2)c1cc(-c2ccc3c(c2)OCO3)nc2ccccc12	5µM*	-4%	-8%
CCOc1ccc(N(CC)S(=O)(=O)c2cc(Br)cc3c2N(C(C)=O)C(C)C3)cc1 (stereo not drawn)	?	-5%	.
CN(C)CCCNC(=O)c1ccc(/C=N/O)nc1	.	.	2%
Cc1oc(-c2ccc(C(=O)NCc3ccc(Cl)cc3)cc2)nc1CS(=O)(=O)c1ccccc1	25µM*	-4%	.
COC(=O)c1c(-c2ccc(C)cc2)csc1NC(=S)NC(=O)c1cc(OC)cc(OC)c1	4µM*	-4%	0%
CC1=CC(C)(C)Nc2ccc(OC(=O)CN3C(=O)c4cccc5cccc(c45)C3=O)cc21	25µM*	-8%	?
Cc1cccc(C)c1NC(=O)CSc1ncc2c(n1)-c1ccc(Cl)cc1N(Cc1ccccc1)S2(=O)=O	-12%	2%	.
Clc1ccccc1OCc1nn[nH]n1	.	.	-17%
COc1ccc(N=C2NN=C(c3ccc4c(c3)OCCO4)CS2)cc1	25µM*	-3%	-3%
O=C(CN1CCCN(Cc2ccccc2F)S1(=O)=O)Nc1ccc(F)c(Cl)c1	14%	-11%	.
COC(=O)c1c(NC(=O)c2c(-c3ccccc3Cl)noc2C)sc2c1CCC2	13µM*	-5%	-3%
COc1ccc2nc(NC(=O)c3ccccc3F)sc2c1	.	.	4%
Cc1cc(C)c(S(=O)(=O)N2CCN(c3ccc([N+](=O)[O-])c(NCc4ccco4)c3)CC2)c(C)c1	6.3µM*	0%	1%
CN1CCc2c1nc1ccccc1c2N (tested in a mixture with another compound)	.	.	-11%
Nc1ccc2nc(-c3cc(Cl)c(N)c(Cl)c3)[nH]c2c1	16µM*	?	-12%
COc1ccc(-c2ccc(CNc3ccc4[nH]c(=O)[nH]c4c3)o2)cc1Cl	?	-8%	.
CCN(CC)c1ccc2cc(-c3nc(-c4ccc(OC)cc4)cs3)c(=O)oc2c1	10µM*	-6%	6%
Cc1cccc(N(C)S(=O)(=O)c2nnc(NC(=O)C(C)Oc3ccccc3)s2)c1 (stereo not drawn)	14%	-11%	.
SMILES	Cruzain noTriton	Cruzain inh Det	Giardia FBPA inh
CN(C(=O)c1nn(C)c2c1COc1ccccc1-2)c1cccc(C(F)(F)F)c1	5%	-1%	.
O=C(Nc1ccc([N+](=O)[O-])cc1)Nc1nc(-c2ccc(Cl)s2)cs1	5µM*	-1%	3%
CC(NC(=O)Nc1cc(Cl)ccc1Cl)c1c(-n2cccc2)sc2c1CCCC2 (stereo not drawn)	1%	-4%	.
Cc1cc(-c2nc3cccnc3s2)ccc1NS(=O)(=O)c1ccc2c(c1)OCCO2	?	-4%	18%
C/C(=N\NC(=O)c1ccc(Cl)c(Cl)c1)c1ccc(Br)s1	25µM*	2%	3%
Cc1c(Cl)cccc1NC(=O)CN1C(=O)c2ccccc2Sc2ncccc21	6%	-1%	.
Cc1csc(NC(=O)C(NC(=O)c2ccccc2F)C(C)C)n1 (stereo not drawn)	.	.	9%
CCN(CC)CCN(Cc1cc2cc3c(cc2[nH]c1=O)OCO3)C(=S)NCC1CCCO1 (stereo not drawn)	.	.	3%
O=C(/C=C/c1ccccc1)Nc1nc(-c2cccs2)ns1	20µM*	0%	.
CC(=O)c1c(C)[nH]c(=S)c(C#N)c1-c1ccc(Cl)cc1	.	.	24%
CCNc1ncc2nc(-c3ccc(Cl)cc3)c(=O)n(Cc3ccc(F)cc3)c2n1	-1%	8%	4%
CC(=O)OCC1OC(C#Cc2ccc(Cl)cc2)C=CC1OC(C)=O (stereo not drawn)	.	.	1%[12.9 µM]
COc1ccc(Nc2ccc3cc(S(=O)(=O)N4CCCC4)ccc3n2)cc1Cl	25µM*	-4%	.
COc1ccc2nc(NCN3C(=O)c4ccccc4C3=O)sc2c1	-4%	2%	.
Cc1ccc(OCCSCc2nnc(NC(=O)Nc3cccc(Cl)c3)s2)cc1	16µM*	-1%	-2%
CCOc1ccc2c(c1)n([O-])c1c([n+]2=O)CCCC1	-9%	-6%	14µM*
CC(C)(C)C(=O)NCCc1nc2ccccc2n1CCCCOc1ccc(Cl)cc1	?	-12%	.
CC(C)CCn1c(=O)c2cccnc2n(CC(=O)Nc2ccc(F)cc2)c1=O	-6%	-4%	.
C=C(C)C(O)/C=C/C=C/c1ccccc1 (stereo not drawn)	.	.	0%[12.9 µM]
O=C1c2ccccc2C(=O)N1c1ccc(Cc2ccc(N3C(=O)c4ccccc4C3=O)cc2)cc1	4%	0%	.
c1cc(-c2cnn3cc(-c4ccc(OCCN5CCCCC5)cc4)cnc23)ccn1	.	.	10%
c1ccc(-c2ccc(-c3ccccn3)s2)nc1	.	.	-7%
Cc1nc2sc(C(N)=O)c(N)c2c(-c2ccc(Br)cc2)c1C(=O)Nc1ccc(Cl)cc1	?	-26%	.
CC1(C)CC(=O)c2cc(-c3nc(-c4ccc(Cl)cc4)cs3)c(=O)n(-c3cccc(F)c3)c2C1	-5%	-2%	.
Nc1nc2ccccc2nc1N	20µM*	-19%	0%
O=C(NCCCN1CCN(c2ccccc2F)CC1)c1ccc2nc(CCc3ccccc3)oc2c1	-4%	-3%	.
Cc1c(C(=O)Nc2cccc(C(F)(F)F)c2)oc2ccc3c(c12)C(=O)CC(C)(C)O3	8%	-4%	.
CC(=O)OCC1=C[C@H]2[C@@H]3C(C)(C)[C@]3(OC(C)=O)C[C@@H](C)[C@]2(O)[C@@H]2C=C(C)C(=O)[C@@]2(O)C1	.	.	-9%
